In all, about 69,000 compounds went through this assay and about 8,600 (12%) showed an effect of 50% or more. Only a selection was taken, and strong results are over-represented in it overall.

Our source for the INHIBITION values is ChEMBL document CHEMBL4513216, “Probing the Open Global Health Chemical Diversity Library for Multistage-Active Starting Points for Next-Generation Antimalarials” (ACS Infect Dis, 2020).

The test has as its system Plasmodium berghei. Description: Screen against P. berghei liver stage (PbLuc), transformed with Luciferase, at 10uM. It counts as functional, HepG2. To be noted: tested at 10 uM.
`CCn1c(CN2CCN(CCOC)CC2)nc2c(F)cccc21`: the INHIBITION was 46.95%.

With `CC(=O)N(Cc1ccoc1)C1CCCCC1`, the INHIBITION is given as -29.5%. As to `CCN1CCC(CC(=O)N[C@H](C(=O)O)c2cccc(F)c2F)CC1`, the INHIBITION was found to be -2.39%. Under `COC(=O)CC1CCN(C(=O)Nc2ccc(-c3ccn[nH]3)cc2)C1` (configuration not stated) stands 37.7%. Under `Cc1cccc(C(=O)N2CCCN(Cc3cscn3)CC2)c1` stands -33.7%; under `O=C(C1CCOC1)N1CCC(OCc2ccccc2)CC1` (configuration not stated), 33.9%. The value for `CN(C)c1cc(CNC(=O)c2ccc(Br)cc2F)ccn1` was 16.8%.

As to `c1cncc(-c2noc(CN3CCCC3Cn3cccn3)n2)c1` (configuration not stated), the INHIBITION is reported as -9.37%.

In the case of `c1ccc2c(N3CCCCC3Cn3cccn3)ncnc2c1` (configuration not stated), the INHIBITION is listed as 11.575%. Under `Cc1ccc(CN2C[C@@H]3C[C@H](C(=O)NCc4cccnc4)[C@H](C2)O3)cc1` stands 42.3%; under `Cc1noc(CN2CCN(CCO)CC2)n1`, -14.9%. As to `CC(NC(=O)NCCCc1n[nH]c(N)c1C#N)c1ccc(Cl)cc1` (configuration not stated), the INHIBITION is 7.08%. The value for `CCn1ccnc1CN1CCN(CC(O)CN2CCOCC2)CC1` (configuration not stated) was 12.415%; that for `NC1CCC(NC(=O)c2ccc3nc(-c4ccc(F)cc4)cn3c2)CC1` (configuration not stated) was 24.7%; that for `N#Cc1cccc(CN2CC3(CCCCN3c3cccnc3)CC2=O)c1` (configuration not stated) was 57.1%. With `COc1c(CNCc2ccc(Cn3ccnc3)cc2)c(C)nn1C`, the INHIBITION is reported as 16.8%. Under `Cc1ccnn1CCC(=O)N1C[C@@H]2CC[C@H]1CN(CC(=O)N(C)C)C2` stands 55.6%. Take `Cc1cc(N2CCCN(C(=O)Cc3csc(C)n3)CC2)ccn1`: the INHIBITION is listed as -13.2%. The value for `Cc1nsc(C(=O)NCCc2ccccc2)n1` was -67.9%. For `COCC(=O)N1CCN(C(=O)NC(C)C)CC2(CC(=O)N(C)C2)C1` (configuration not stated), the INHIBITION turned out to be 45.2%.

On to `COc1ccc(NC(=O)N2CCN(CCSc3ccccc3)CC2)cc1`, for which the INHIBITION worked out at -28.15%. Take `Fc1ccc(CN2CCC3(CC2)CC(c2cccnc2)CO3)cc1` (configuration not stated): the INHIBITION came to 15.4%. With `COc1cc(C(=O)NCC2CCCO2)nc2c(C)cc(F)cc12` (configuration not stated), the INHIBITION is recorded as -14.8%. On to `O=c1[nH]c2nc(NCC3CCCO3)ncc2c(=O)n1-c1ccc(F)cc1` (configuration not stated), for which the INHIBITION is recorded as 88.8%. As for `O=C(CC1CC1)NCc1cc(=O)n2c(n1)CN(Cc1ccoc1)CCC2`, the INHIBITION turned out to be 36.8%. For the compound `Cc1nc(C)c(CC(=O)NCc2ccc(F)cc2)s1`, the INHIBITION is on record as -2.39%. Under `O=C(NC[C@]1(O)CN(Cc2ccccc2F)C[C@H]1O)c1cscn1` stands 14.5%; under `CNC(=O)C1CN(c2ccc(F)cc2)CCN1` (configuration not stated), 41.5%.

Consider `N#Cc1c(Cl)nsc1NCC1(c2ccccc2)CCC1`, for which the INHIBITION was determined as 84%. For the compound `CCC1CN(CC(=O)NCC(C)C)CCO1` (configuration not stated), the INHIBITION is 30.9%. `COCCn1cc(NC(=O)NC(C)CCc2ccccc2)ccc1=O` (configuration not stated): the INHIBITION is given as 28.7%. As for `CCOC(C)C(=O)N(C)C1CCN(c2ccc(OC)cc2)CC1` (configuration not stated), the INHIBITION is recorded as 33.4%.

For the compound `Cc1cnn(CC2CCCCN2C(=O)Cn2nc(C)c(Cl)c2C)c1` (configuration not stated), the INHIBITION is listed as 13.8%. As to `FC(F)(F)c1ccc(-c2cc(NC3CCNCC3)nc3[nH]ccc23)nc1`, the INHIBITION is 18.5%. The value for `N#CC1(C(=O)N2C[C@H](Nc3ccnc(N)n3)[C@@H](C3CC3)C2)CCOCC1` was 26.9%; that for `c1csc(CN2Cc3nccn3CC(Cn3cncn3)C2)n1` (configuration not stated) was 28.5%. Under `Cc1ccc(N2Cc3cnn(C)c3C(COCC3CC3)C2)nn1` (configuration not stated) stands 24.6%.

As for `Cc1nc(NCc2noc(C3CCCO3)n2)c2ccsc2n1` (configuration not stated), the INHIBITION was 73.2%. Consider `Cc1cccc(CN2C[C@@H]3OCCN(S(=O)(=O)N(C)C)[C@@H]3C2)c1`, for which the INHIBITION was determined as -7.94%.

As to `CC(C)c1nc(C2CCCN2Cc2nccn2CC(F)(F)F)no1` (configuration not stated), the INHIBITION came to 26.4%. For `Cc1nc(CN2CCN(C)C(=O)C23CCN(CC2CCCC2)CC3)cs1`, the INHIBITION amounted to 49.4%. The value for `CNC(=O)[C@H]1C[C@H]2CN(C(=O)Nc3ccccc3)C[C@@H]1O2` was -26.5%; that for `O=C(Cc1ccc2c(c1)OCO2)N1CCCN(c2ccccc2)CC1` was 11.8%; that for `COc1cc(-c2ccc(F)c3c2OC(CN)C3)cc(OC)c1OC` (configuration not stated) was 31.9%. Under `CCn1cc(C2CCN(Cc3ccnc(N(C)C)c3)CC2)cn1` stands 66.7%. Take `Cc1noc(C)c1CN1C[C@@H]2CC(F)(F)C[C@@H]2C1`: the INHIBITION turned out to be 87.2%. The value for `CN(C)c1nccc(C2CN(S(C)(=O)=O)C2)n1` was 20.2%; that for `Cc1cc(C2CCCN(C(=O)c3ccc(OCC4CC4)nc3)C2)n[nH]1` (configuration not stated) was 20.4%.

As for `C[C@H]1CN(C(=O)c2ccoc2)C[C@@]12CCN(CCN(C)C)C2=O`, the INHIBITION is on record as -80%. The value for `O=C(NCC1(O)CCCC1)c1ccc2nsnc2c1` was -47%. For `COc1cccc(N2CCN(CCC(=O)NC3CCCC3)CC2)c1`, the INHIBITION came to 24.5%. Under `COC(=O)CN1CCC(C(F)(F)F)CC1` stands -8.9%. The value for `COc1cc(CN(C)C(=O)NCC(=O)NC(C)C)ccc1SC` was 14.3%; that for `COCCN(CCOC)C(=O)NC1CCCCC1` was 50.8%; that for `Cc1ccc(Cc2cnc(C3CCNCC3)cn2)cc1` was 13.5%.

For the compound `Cc1cccnc1NC(=O)C1CCCN1Cc1ccccc1` (configuration not stated), the INHIBITION was found to be -10.4%. Take `O=C1c2c(O)cc(O)cc2O[C@@H](c2ccc(O)cc2)[C@@H]1O`: the INHIBITION was determined as 70.8%. `CN(C)c1ccc(C(=O)N2CCCN(Cc3cscn3)CC2)nn1`: the INHIBITION was found to be -31.8%.

Regarding `COCCn1c2c(ccc1=O)CCN(Cc1ccoc1)CC2`, the INHIBITION stood at 25.1%. With `CCn1cc(NC(=O)NCC(O)c2ccccc2)cn1` (configuration not stated), the INHIBITION is -30.4%. `CC(C)CN1CC2(CCN(C(=O)C3CNC(=O)N3)CC2)CC1=O` (configuration not stated): the INHIBITION is given as 53%. As to `Cc1csc2c(C3CCN(CCCOc4ccccc4)CC3)nc(C)n12`, the INHIBITION was 46.7%. The value for `N#CC1COCCN1C(=O)c1ccc2cc[nH]c2c1` (configuration not stated) was 53.3%; that for `O=C(O)c1c(-c2cccnc2)ncc2c1CCN(Cc1cccnc1)C2` was 6.66%. Turning to `CCOC1COC2(CCN(C(=O)c3cccc(C)n3)CC2)C1` (configuration not stated), the INHIBITION stood at 63.3%. The value for `CN1CCOC[C@H]1c1nc(C(C)(C)C)c[nH]1` was 50.2%; that for `COCCO[C@H]1CCN(C(=O)C2CCOCC2)[C@H]1Cc1ccncc1` was 26.7%.
